Screening data (PubChem)
PRMT1 FP inh – inhibitors of human PRMT1; Q99873; recombinant PRMT1, activity-based probe fluorescence polarization; inhibition, % at 2.79 µM; actives 1.3% (n = 370,000); AID 652257;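 active = inhibition above about 21% made by adding two undisclosed values, limit read from the data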
ALR H2O2 inh – human ALR oxidase inhibition via reduced H2O2; inhibition, % (test concentration not listed); actives 3.8% (n = 290,000); AID 485317; purified ALR, DTT oxidation, H2O2 HRP-luminol luminescence; P55789;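 active = mean replicate inhibition above about 79%, with every replicate also reaching it, limit read from the data; inconclusive = only one of the two criteria met; inactive = mean below limit and not every replicate reaching it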
Target sequence (P55789 whole entry, looked up): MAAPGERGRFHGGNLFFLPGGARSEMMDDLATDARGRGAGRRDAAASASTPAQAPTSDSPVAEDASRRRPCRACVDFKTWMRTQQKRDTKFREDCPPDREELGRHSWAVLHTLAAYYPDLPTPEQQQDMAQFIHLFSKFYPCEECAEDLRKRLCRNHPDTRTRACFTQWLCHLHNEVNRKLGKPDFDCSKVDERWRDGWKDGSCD
rCAG binder – molecules binding r(CAG) RNA repeats; r(CAG) RNA repeat, TO-PRO-1 dye displacement fluorescence; inhibition, % at 3 µM; actives 1.3% (n = 370,000);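 active = inhibition above the plate cutoff, the mean of all test compounds on that plate plus 3 SD, cut at about 35% in these data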;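 note: higher means more dye released from RNA so lower well fluorescence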
LANA-H2A inh – blocks KSHV LANA binding to histone H2A/H2B; cell-free LANA-H2A/H2B peptide, fluorescence polarization; inhibition, % (test concentration not listed); AID 2629; actives 0.6% (n = 320,000); Q9QR71; in the data active = inhibition mostly above about 10%, no sharp cut-off; inactive = mostly below about 6.7%
Rtt109 Vps75 – inhibitors of Candida albicans Rtt109/Vps75 histone acetyltransferase; purified Rtt109/Vps75, ThioGlo CoA-SH fluorescence, 4 h; AID 540336; actives 0.16% (n = 330,000); Q5AAJ8; inhibition, % at 34.9 µM;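 active = inhibition of at least 50% in every replicate; inconclusive = best replicate reaches 50% inhibition but some replicates fall short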
Target sequence (Q5AAJ8 whole entry, looked up): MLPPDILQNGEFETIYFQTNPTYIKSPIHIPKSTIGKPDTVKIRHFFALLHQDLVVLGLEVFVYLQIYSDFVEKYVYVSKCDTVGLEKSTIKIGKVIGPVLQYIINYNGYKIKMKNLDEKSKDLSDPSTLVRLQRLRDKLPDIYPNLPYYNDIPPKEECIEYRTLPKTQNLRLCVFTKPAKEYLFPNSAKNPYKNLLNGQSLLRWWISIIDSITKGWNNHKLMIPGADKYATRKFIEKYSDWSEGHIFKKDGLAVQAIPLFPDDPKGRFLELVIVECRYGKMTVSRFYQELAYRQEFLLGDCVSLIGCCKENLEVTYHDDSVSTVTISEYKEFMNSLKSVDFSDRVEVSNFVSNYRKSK
ABHD5 PLIN5 PPI – inhibitors of human ABHD5-perilipin-5 interaction; Split G. princeps luciferase complementation, luminescence, 4 h; inhibition, % at 4 µM; actives 0.78% (n = 360,000); AID 602281;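 active = inhibition above the mean inhibition across every tested compound plus 3 SD, cut at about 22% in these data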
Hits are given with their value; - = inactive; ? = inconclusive; . = no result given. In the library only some 5.9% were active in any assay of this set; here they are far more common.

SMILES	PRMT1 FP inh	ALR H2O2 inh	rCAG binder	LANA-H2A inh	Rtt109 Vps75	ABHD5 PLIN5 PPI
CSc1nc(-c2ccco2)nn1C(=O)c1ccc(C)cc1	-	97.2	-	-	-	-
O=S(=O)(c1ccc2[nH]c3c(c2c1)CCCC3)N1CCCCC1	-	-	-	18.0	-	-
Cc1ccc(N/N=C(\C#N)C(N)=S)c(C)c1	-	.	-	-	-	-
COCCCNC(=S)N1CCN(C)CC1	-	-	-	-	-	-
CSCc1ccc(C(=O)N2CCCC(Nc3ccc4c(c3)OCCO4)C2)o1 (stereo not given)	-	98.8	-	-	-	-
Cc1cccc(N2CCN(C(=O)c3ccccn3)CC2C)c1 (stereo not given)	-	-	-	-	-	-
COCCN1CCCc2nc(-c3ccc(F)cc3)ccc21	-	.	-	.	.	.
CN(CCc1ccccc1)C(CCc1ccccc1)C(=O)Nc1ccc2c(c1)OCCO2 (stereo not given)	-	.	-	.	.	-
C/C(=N\N(Cc1ccccc1)c1ccccc1)c1ccncc1	-	99	-	-	-	-
CCOc1cccc2sc(N(CCCN(C)C)C(=O)c3ccc(S(=O)(=O)N(CC)Cc4ccccc4)cc3)nc12	-	-	-	-	-	22.6
CCN(Cc1ccccc1)C(=O)Nc1c(Cl)cccc1Cl	-	.	-	.	.	.
C[C@@H]1[C@H](c2ccccc2)OC(O)([C@H](Cc2ccccc2)NC(=O)OC(C)(C)C)CN1C (stereo not given in full)	-	.	.	.	.	.
Cc1cccc(NC(=O)NNS(=O)(=O)c2ccc(F)cc2)c1	-	.	-	-	-	-
CC1=NN(C(N)=S)C(=O)C1N=Nc1cccc(Cl)c1 (stereo not given)	-	90.2	-	-	-	-
NC(=O)C1CCN(C(=O)CSc2nc3ccccc3s2)CC1	-	98	-	-	-	-
O=C(c1ccc(Cn2cc(Cl)cn2)cc1)N1CCN(c2ccccc2)CC1	-	98	-	-	-	-
Cc1ccc(S(=O)(=O)N(C)C[C@@H]2OCc3cn(nn3)CCCC(=O)N([C@H](C)CO)C[C@H]2C)cc1	-	.	-	.	.	-
O=C(CNc1ccc2c(c1)OCO2)N/N=C\c1ccccc1Cl	21.5	-	-	-	-	-
CN(C)c1ccc(C2Nc3ccccc3C(=O)N2CCCN2CCOCC2)cc1 (stereo not given)	-	99	-	-	-	-
COc1ccc(CCNC(=O)c2c(N)[nH]c(C(=O)c3ccccc3)c2-c2ccc(N(C)C)cc2)cc1	-	.	.	.	.	.
COCCNC(=O)C1(C)CCN(C(=O)c2sccc2C)C1 (stereo not given)	-	.	-	.	.	-
Cc1cc(NCCCN2CCOCC2)n2nc(C)c(-c3ccc(F)cc3)c2n1	-	98	-	-	-	-
O=C(CSc1nnc(C2CC2)n1-c1ccccc1)Nc1ccc(N2CCOCC2)cc1	-	98	-	-	-	-
CC(=O)N1C[C@@H](CO)[C@@H](N(C)C(=O)/C=C/c2ccccc2)C[C@H]1c1ccccc1	-	.	-	.	.	.
Cc1cc(F)ccc1NCc1ccccc1[N+](=O)[O-]	-	99	-	-	-	-
SMILES	PRMT1 FP inh	ALR H2O2 inh	rCAG binder	LANA-H2A inh	Rtt109 Vps75	ABHD5 PLIN5 PPI
COc1cc(/C=N/NC(=O)c2cc(-c3ccc4c(c3)OCO4)n[nH]2)ccc1O	-	90.9	-	-	-	-
Cc1cc2nc3c(=O)[nH]c(=S)[nH]c3nc2cc1NC(=O)C(F)(F)F	164.8	-	-	-	-	-
COC(=O)C[C@H]1CC[C@@H](NC(=O)Nc2ccc(C(F)(F)F)cc2)[C@@H](CO)O1	-	.	-	.	.	-
CCOC(=O)/C(=C\c1cccnc1)C(=O)c1cc(C(C)=O)c(Nc2ccccc2)s1	.	-	.	-	-	90
O=C1Nc2ccccc2C1=Nc1ccc(S(=O)(=O)Nc2nccs2)cc1	-	-	48	-	-	-
Cc1cc(C(F)F)nn1CC(=O)NC1C(=O)N2C(C(=O)O)=C(CSc3nnnn3C)CSC12 (stereo not given)	23.8	-	-	-	-	-
CCOc1ccc(N2CC(C(=O)Nc3ccccc3N3CCCC3)CC2=O)cc1 (stereo not given)	-	94	-	-	-	-
CCOc1ccc(Nc2nc3ccccc3n2C)cc1	-	94	-	-	-	-
COc1ccc(-c2nc3ccccc3c(=O)n2NC(=S)N(C)C)cc1	24.5	.	-	.	-	-
Oc1ccc(-c2[nH]nc(-c3ccccc3)c2-c2nc3ccccc3[nH]2)cc1	-	84.4	-	-	-	-
COc1ccc2c(c1)N=CN1CCc3c([nH]c4ccccc34)C3=NCC[C@@]321	-	.	.	.	.	.
C=CCOc1ccc(/C(O)=C2/C(=O)C(=O)N(CCCN3CCOCC3)C2c2ccc(OC)cc2)cc1 (stereo not given)	-	-	-	16	-	-
COC(=O)C[C@@H]1CC[C@@H]2[C@H](COc3ccc(NC(=O)c4cccc(OC)c4)cc3C(=O)N2C)O1	-	.	-	.	.	.
N/C(=N\OC(=O)Cc1ccc([N+](=O)[O-])cc1)c1cccc(Br)c1	-	98.6	-	-	-	-
COC(=O)Cc1c(C)c2ccc(OC(=O)c3ccccc3)cc2oc1=O	-	98.1	-	-	-	-
Brc1c(CSc2nnc(-c3ccco3)o2)nc2ccccn12	-	96.6	-	-	-	-
Cc1cc(SCc2cccc(C(F)(F)F)c2)nc(=O)[nH]1	.	-	.	-	-	-
CC(C)(C)OC(=O)N1CCN(C(c2ccnc3ccccc23)c2nnnn2-c2ccc3c(c2)OCCO3)CC1 (stereo not given)	-	.	-	.	.	-
CC(Oc1ccc2c(c1)c1ccnc3c4ccccc4c(=O)n2c13)C(=O)NCCN1CCOCC1 (stereo not given)	-	-	-	-	-	-
C#CCNC(=O)C[C@H]1C(=O)N(CCCOC)C2=CCCCC[C@]21C(=O)OC	-	.	-	.	.	.
CCCOc1ccc(/C=C2\SC(=S)N(CC3CCCO3)C2=O)cc1 (stereo not given)	-	-	-	-	-	-
O=C1C(Cl)=C(NCC2CCCO2)C(=O)N1C1CCCCC1 (stereo not given)	-	98	-	-	-	-
CN(C)c1ccc(NC(=O)CSc2nc3ccccc3c(=O)n2CC2CCCO2)cc1 (stereo not given)	-	87	-	-	-	-
C#CCOCCOCCOCCNc1nc(N2CCOCC2)nc(N2CCN(C(=O)[C@H](CO)n3cc([C@@H](N)C(C)C)nn3)CC2)n1	-	-	-	-	-	-
Cc1ccc(S(=O)(=O)N(C(=O)c2ccncc2)c2ccc(OC(=O)c3ccncc3)c3ccccc23)cc1	85.7	-	-	-	-	-
O=[N+]([O-])c1ccc(CNc2ccc(F)cc2)s1	-	99	-	-	-	-
CCN1C(=O)CC(NNC(=O)c2ccccc2)C1=O (stereo not given)	-	-	-	-	-	-
CN(C(=O)c1ccncc1)c1ccccc1	-	-	-	-	-	-
